According to PubChem BioAssay AID1159580 (chemical genetic matrix, 2015):
About 2,000 (36%) of roughly 5,500 compounds were called active. Another 18% or so got no clear call; they are omitted. No stated cut-off is given here; in the data, active means normalized growth mostly below about 0.91 (no sharp cut-off); inconclusive means no clear call, values can overlap the other calls; inactive means mostly above about 0.92. The list shows a part of the results.

Assay: chemical genetic growth profiling, strain panel (AID 1159580);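 further: tested at 20 µM; growth read once vehicle control cultures reached saturation at 30 °C; 1 = growth at the plate median or of vehicle wells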
Conditions: S. cerevisiae deletion strains, growth OD

Measured: normalized growth

O=C(c1ccc(OCCN2CCCCC2)cc1)c1c(-c2ccc(O)cc2)sc2cc(O)ccc12
active: locus YDR392W, strain spt3, stronger effect = lower value 0.41 | locus YER155C, strain BEM2 (second series), stronger effect = lower value 0.608 | locus YNL071W, strain lat1, stronger effect = lower value 0.854 | locus YPL055C, strain LGE1, stronger effect = lower value 0.826
inactive: locus YAL021C, strain ccr4, stronger effect = lower value 0.971 | locus YAL026C, strain drs2, stronger effect = lower value 0.987 | locus YAL030W, strain snc1, stronger effect = lower value 1.01 | locus YAL040C, strain CLN3, stronger effect = lower value 1.02 | locus YBL061C, strain skt5, stronger effect = lower value 1.01 | locus YBR009C, strain hhf1, stronger effect = lower value 1 | locus YBR023C, strain chs3, stronger effect = lower value 1.01 | locus YBR171W, strain sec66, stronger effect = lower value 1.04 | locus YBR231C, strain swc5, stronger effect = lower value 0.989 | locus YBR279W, strain paf1, stronger effect = lower value 1.02 | locus YCL011C, strain gbp2, stronger effect = lower value 1.02 | locus YCL016C, strain dcc1, stronger effect = lower value 1 | locus YCL061C, strain MRC1 (second series), stronger effect = lower value 0.998 | locus YCL061C, strain MRC1, stronger effect = lower value 1.01 | locus YCL069W, strain vba3, stronger effect = lower value 1.03 | locus YCR088W, strain abp1, stronger effect = lower value 1.02 | locus YDL005C, strain med2, stronger effect = lower value 1.04 | locus YDL040C, strain nat1, stronger effect = lower value 1.02 | locus YDR001C, strain nth1, stronger effect = lower value 1.02 | locus YDR069C, strain doa4, stronger effect = lower value 1.01 | locus YDR137W, strain rgp1, stronger effect = lower value 1.09 | locus YDR150W, strain NUM1, stronger effect = lower value 0.977 | locus YDR159W, strain sac3, stronger effect = lower value 0.984 | locus YDR195W, strain ref2 1.01 | locus YDR297W, strain sur2, stronger effect = lower value 1.01 | locus YDR334W, strain swr1, stronger effect = lower value 1.02 | locus YDR335W, strain msn5, stronger effect = lower value 1.03 | locus YDR363W, strain ESC2, stronger effect = lower value 0.983 | locus YEL003W, strain gim4, stronger effect = lower value 1.02 | locus YEL037C, strain rad23, stronger effect = lower value 1.04 | locus YEL061C, strain CIN8 (second series), stronger effect = lower value 1.03 | locus YER002W, strain NOP16, stronger effect = lower value 1 | locus YER015W, strain faa2, stronger effect = lower value 1.01 | locus YER016W, strain bim1, stronger effect = lower value 1.01 | locus YER111C, strain swi4, stronger effect = lower value 1.03 | locus YFR010W, strain ubp6, stronger effect = lower value 1.04 | locus YGL167C, strain pmr1, stronger effect = lower value 1.03 | locus YGL173C, strain kem1, stronger effect = lower value 1.01 | locus YGL227W, strain vid30, stronger effect = lower value 1.01 | locus YGL240W, strain doc1, stronger effect = lower value 0.967 | locus YGL253W, strain hxk2, stronger effect = lower value 1.02 | locus YHR013C, strain ard1, stronger effect = lower value 0.958 | locus YHR027C, strain rpn1, stronger effect = lower value 1.01 | locus YHR030C, strain SLT2, stronger effect = lower value 0.968 | locus YHR079C, strain IRE1, stronger effect = lower value 0.968 | locus YHR142W, strain chs7, stronger effect = lower value 0.983 | locus YJL092W, strain hpr5, stronger effect = lower value 1.01 | locus YJL095W, strain BCK1 (second series), stronger effect = lower value 1.02 | locus YJL095W, strain BCK1, stronger effect = lower value 1 | locus YJL115W, strain asf1, stronger effect = lower value 1.03 | locus YJL129C, strain trk1, stronger effect = lower value 1.01 | locus YJL154C, strain vps35, stronger effect = lower value 1.03 | locus YJL164C, strain tpk1, stronger effect = lower value 0.982 | locus YJL166W, strain qcr8, stronger effect = lower value 0.968 | locus YJL187C, strain SWE1, stronger effect = lower value 1.02 | locus YJR066W, strain TOR1, stronger effect = lower value 0.924 | locus YKL160W, strain elf1, stronger effect = lower value 0.982 | locus YKR026C, strain gcn3, stronger effect = lower value 1.01 | locus YKR091W, strain srl3, stronger effect = lower value 1.02 | locus YLL001W, strain dnm1, stronger effect = lower value 1.01 | locus YLL026W, stronger effect = lower value 1.01 | locus YLL041C, strain sdh2, stronger effect = lower value 1.02 | locus YLR027C, strain aat2, stronger effect = lower value 1.01 | locus YLR113W, strain HOG1, stronger effect = lower value 0.986 | locus YLR221C, strain rsa3, stronger effect = lower value 1 | locus YLR258W, strain gsy2, stronger effect = lower value 1.01 | locus YLR262C, strain YPT6 (second series), stronger effect = lower value 1.01 | locus YLR320W, strain mms22, stronger effect = lower value 0.911 | locus YLR342W, strain FKS1, stronger effect = lower value 1 | locus YLR357W, strain rsc2, stronger effect = lower value 0.964 | locus YLR370C, strain arc18, stronger effect = lower value 1.03 | locus YLR384C, strain iki3, stronger effect = lower value 1.04 | locus YML120C, strain ndi1, stronger effect = lower value 1.01 | locus YMR058W, strain fet3, stronger effect = lower value 1.01 | locus YMR125W, strain sto1, stronger effect = lower value 0.989 | locus YMR129W, stronger effect = lower value 1.02 | locus YMR205C, strain PFK2, stronger effect = lower value 0.981 | locus YMR231W, strain pep5, stronger effect = lower value 1.03 | locus YMR307W, strain GAS1, stronger effect = lower value 0.917 | locus YNL128W, strain TEP1, stronger effect = lower value 1.02 | locus YNL175C, strain NOP13, stronger effect = lower value 0.993 | locus YNL183C, strain NPR1, stronger effect = lower value 0.965 | locus YNL197C, strain WHI3, stronger effect = lower value 0.998 | locus YNL209W, strain ssb2, stronger effect = lower value 1.01 | locus YNL224C, strain SQS1, stronger effect = lower value 1.01 | locus YNL248C, strain rpa49, stronger effect = lower value 0.986 | locus YNL322C, strain KRE1 (second series), stronger effect = lower value 1.02 | locus YNR049C, strain mso1, stronger effect = lower value 1.02 | locus YOR001W, strain rrp6, stronger effect = lower value 1 | locus YOR070C, strain gyp1, stronger effect = lower value 1.02 | locus YOR080W, strain dia2, stronger effect = lower value 1.02 | locus YOR083W, strain WHI5 (second series), stronger effect = lower value 0.997 | locus YOR083W, strain WHI5, stronger effect = lower value 0.979 | locus YOR106W, strain vam3, stronger effect = lower value 0.987 | locus YOR231W, strain MKK1, stronger effect = lower value 0.995 | locus YOR265W, strain rbl2, stronger effect = lower value 1.01 | locus YOR270C, strain vph1, stronger effect = lower value 1.01 | locus YOR290C, strain snf2, stronger effect = lower value 0.995 | locus YPL051W, strain arl3, stronger effect = lower value 0.977 | locus YPL078C, strain atp4, stronger effect = lower value 0.985 | locus YPL106C, strain sse1, stronger effect = lower value 1.01 | locus YPL240C, strain hsp82, stronger effect = lower value 1.03 | locus YPL241C, strain CIN2, stronger effect = lower value 1 | locus YPL256C, strain CLN2, stronger effect = lower value 0.97
